Among the data in PubChem BioAssay AID449762 (Southern Research Specialized Biocontainment Screening …, 2010) are inhibition values, retold here.

Hit rate of the full screen: of about 330,000 compounds, about 1,900 (0.58%) were called active. Not shown: some 4% with an inconclusive outcome. Cut-off read from the data, not from the text of the source: inconclusive = inhibition above about 70% without an active follow-up result; inactive = below that. Not all results are given here. Measured potencies and affinities stand elsewhere.

The assay in a line: M. tuberculosis growth inhibition, HTS (AID 449762).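 Note: bacterial growth assessed after seven days of incubation.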 Conditions: M. tuberculosis H37Rv growth inhibition, 7H9 media; at 25 µM; stronger effect = higher value.
Regarding `CCCCc1c(O)nc(SCC(=O)N2CCCCC2)[nH]c1=O`, the inhibition (as a rule, the drop in the measured response relative to a control, in per cent) is 17.7% (inactive). Then `COc1ccc(-c2nnc(SCC(=O)NC3CCCC3)n2C)cc1`, with -3.82% (inactive); and `Cc1ccc(C(=O)/C=C/c2ccc3c(c2)OCO3)o1`, with 1.84% (inactive); and `Cc1ccc(C(=O)/C=C/c2ccccc2)o1`, with 4.37% (inactive). Regarding `CC1CCCCN1S(=O)(=O)c1cccc2nonc12` (stereo not drawn), the inhibition was -1.08% (inactive).

For the molecule `CCC(CC)NC(=O)c1cc2c(C)nn(Cc3ccccc3Cl)c2s1`, the inhibition was -1.27% (inactive). The figure for `Cc1nn(Cc2ccccc2Cl)c2sc(C(=O)NC(C)(C)C)cc12` is 30.5% (inactive). The figure for `CCCCNC(=O)CCNC(=O)c1ccc(C(C)(C)C)cc1` is -8.34% (inactive); for `CCCNC(=O)CCNC(=O)c1ccc(C(C)(C)C)cc1` it is -4.92% (inactive). As for `O=C(CSc1nnc(-c2c[nH]c3ccccc23)o1)N(Cc1ccccc1)c1ccc(F)cc1`, the inhibition is -6.56% (inactive). Then `Cc1nc(SCc2nc3ccccc3[nH]2)c2oc3ccc(Br)cc3c2n1`, with 18% (inactive). The figure for `Cc1ccccc1CN1C(=O)[C@H]2Cc3c([nH]c4ccccc34)C(C)(C)N2C1=O` is -6.56% (inactive); for `Cc1ccccc1CN1C(=O)[C@@H]2Cc3c([nH]c4ccccc34)C(C)(C)N2C1=O` it is 8.29% (inactive); for `C/C=C(\C)C(=O)NCCN1C2=NC[C@H](C)N2C[C@@H]1Cc1ccc(OC)cc1` it is 0.12% (inactive).

In the case of `CC(=O)c1ccc(N2CCC(c3cc(-c4ccc(Cl)cc4)n[nH]3)CC2)c([N+](=O)[O-])c1`, the inhibition is -1.54% (inactive). On to `COc1ccc(OC)c(-c2cc(C3CCN(c4cc(Cl)nc(N)n4)CC3)[nH]n2)c1`, for which the inhibition was -10.8% (inactive). Then `COc1ccc(-c2cc(C3CCN(c4ccc(C(C)=O)cc4[N+](=O)[O-])CC3)[nH]n2)cc1`, with 2.56% (inactive). For `Nc1nc(Cl)cc(N2CCC(c3cc(-c4ccc(Cl)cc4)n[nH]3)CC2)n1`, the inhibition was 4.43% (inactive). Then `Cc1cc(OCC(=O)NCc2ccccn2)c2c(C)c(Cc3ccccc3)c(=O)oc2c1`, with 3.29% (inactive); and `O=C(CN(Cc1cccs1)C(=O)CN1C(=O)COc2ccccc21)NCc1ccco1`, with -10.2% (inactive); and `COc1ccc(S(=O)(=O)N2CCN(C(=O)CCNC(=O)c3ccccc3Cl)CC2)cc1`, with -12.2% (inactive). The figure for `COc1cc(OC)nc(Oc2cc(/C=N/O)ccc2OC)n1` is 6.12% (inactive).

As to `O=C(O)c1ccccc1NS(=O)(=O)c1ccc(NN=Cc2ccc(F)cc2)c([N+](=O)[O-])c1`, the inhibition is 9.86% (inactive). The figure for `OC1(c2ccc(F)cc2)CCN(Cc2nnnn2Cc2cccs2)CC1` is 5.23% (inactive); for `CC(C)OC(=O)CSc1nnnn1-c1ccc2c(c1)OCCO2` it is -0.39% (inactive).

Regarding `O=C(O)CSc1nnnn1-c1ccc2c(c1)OCCO2`, the inhibition is -0.83% (inactive). For the molecule `O=C(NCCC1=CCCCC1)C1CCN(S(=O)(=O)c2cccc(C(F)(F)F)c2)CC1`, the inhibition was 5.79% (inactive).

Take `Cc1cc(C)nc(NC(=O)CSc2nn(-c3ccccc3)c(=S)s2)n1`: the inhibition is -0.15% (inactive).

On to `CSc1nsc(SCCN2C(=O)c3ccccc3C2=O)n1`, for which the inhibition was 2.52% (inactive). Take `Nc1nnc(SCCN2C(=O)c3ccccc3C2=O)s1`: the inhibition is -1.41% (inactive). The figure for `CCOC(=O)CSc1nnc(-c2ccccc2)c(=O)[nH]1` is -2.8% (inactive); for `CCOC(=O)CSc1nn(C)c(=S)s1` it is 0.33% (inactive); for `CCOC(=O)CSc1snnc1C` it is -6.63% (inactive). Then `Cc1ccc(NC(=S)N(CCN(C)C)C(C)c2cccnc2)c(C)c1` (stereo not drawn), with 4.11% (inactive); and `COC(=O)c1cc(OC)c(OC)cc1NC(=O)c1c(-c2ccccc2Cl)noc1C`, with -3.97% (inactive).

For `Cc1ccc(-c2csc(NC(=O)c3ccccc3Cl)c2C(=O)O)cc1`, the inhibition is 13.9% (inactive). The figure for `CSc1cccc(NC(=O)C2C3C=CC4(O3)C2C(=O)N(CCCN2CCOCC2)C4C(=O)NC2CCCCC2)c1` (stereo not drawn) is 3.36% (inactive). The figure for `O=C(c1ccccc1F)N1CCN(S(=O)(=O)c2ccc3ccccc3c2)CC1` is 7.72% (inactive); for `COc1ccc(NS(=O)(=O)c2cc(NC(=O)C3CC3)ccc2N2CCCCC2)cc1` it is 1.69% (inactive). Then `Cc1ccc2c(c1)c1c3n2CCN(C(=O)CN2CCN(C)CC2)C3CCC1` (stereo not drawn), with -3.37% (inactive); and `CC(=O)N1CCn2c3c(c4cc(C)ccc42)CCCC31` (stereo not drawn), with 4.84% (inactive); and `CC(C)CCN1CCN(CC(c2ccccc2)c2ccccc2)CC1CCO` (stereo not drawn), with -4.44% (inactive). As to `Cc1ccc(Cn2c(=N)c(C(=O)NCc3ccco3)cc3c(=O)n4ccccc4nc32)cc1`, the inhibition is 4.13% (inactive). The figure for `COCCn1c(=N)c(C(=O)NCc2ccco2)cc2c(=O)n3cc(C)ccc3nc21` is 0.47% (inactive); for `COc1ccc(NC(=O)CN2CCN(c3nc(-c4ccc(F)cc4)cs3)CC2)c(OC)c1` it is 8.68% (inactive); for `O=[N+]([O-])c1ccc(F)c(N=Cc2ccc(Br)s2)c1` it is 1.92% (inactive). Regarding `CCN(CC)C(=O)Oc1ccc2c(=O)c(-c3ccccc3)coc2c1`, the inhibition was 64.8% (inactive). The figure for `COc1ccc(-c2coc3cc(OC(=O)N4CCOCC4)ccc3c2=O)cc1` is 10.6% (inactive); for `CCOc1ccc(N(CC(=O)Nc2cc(C)cc(C)c2)S(C)(=O)=O)cc1` it is 7.61% (inactive). The figure for `N#C/C(=C/c1ccccc1[N+](=O)[O-])C(=O)NCc1ccco1` is -4.24% (inactive); for `CCCCSC1=NN1c1nc(N)nc(C)c1CC` it is -7.73% (inactive). Then `CC1CN(C(=S)c2cccc([N+](=O)[O-])c2)CC(C)O1` (stereo not drawn), with -2.37% (inactive); and `CC1CN(C(=O)c2cc([N+](=O)[O-])cc([N+](=O)[O-])c2)CC(C)O1` (stereo not drawn), with -5.16% (inactive).

Consider `Cc1nn(CC(C)C(=O)N2CCN(S(=O)(=O)c3ccc(Cl)cc3)CC2)c(C)c1C` (stereo not drawn), for which the inhibition was -2.72% (inactive). The figure for `CCCCCCCCc1nc(SC(C)C(=O)O)n[nH]1` (stereo not drawn) is -1.56% (inactive); for `COc1ccc(C2Nc3ccccc3NC3=C2C(=O)CC(C)(C)C3)c(OC)c1OC` (stereo not drawn) it is 8.53% (inactive).

For the molecule `COc1ccc(NC(=O)c2ccc([N+](=O)[O-])o2)cc1`, the inhibition was 6.03% (inactive). The figure for `COc1ccc(-c2nnc(NC(=O)CS(=O)(=O)c3ccc(F)cc3)o2)c(OC)c1` is 7.17% (inactive); for `COc1ccc(S(=O)(=O)N(C)CC(=O)NCc2ccco2)cc1Cl` it is 2.22% (inactive); for `CCCn1nnc(NC(=O)COc2ccc(C3CCCCC3)cc2)n1` it is -1.63% (inactive).

Take `CCCn1nnc(NC(=O)COc2ccccc2Cl)n1`: the inhibition was -5.02% (inactive). The figure for `Cc1cc(C(=O)N(C)CC2CCCN(CCc3ccc(F)cc3)C2)c(C)o1` (stereo not drawn) is -2.12% (inactive); for `N=C1c2ccccc2CN1NC(=O)COc1ccc(Cl)cc1` it is -8.46% (inactive); for `CCc1nn(CCCC(=O)N2CCc3ccccc3C2)c(=O)c2cc3occc3n12` it is -0.11% (inactive). As to `COc1cccc(NC(=O)CSc2nc(O)c(C)c(=O)n2-c2ccc(C)cc2)c1`, the inhibition is -11.9% (inactive). Then `CCOc1ccc(-n2c(SCC(=O)Nc3ccc(C(=O)O)cc3)nc3ccccc3c2=O)cc1`, with 1.72% (inactive); and `CC(=O)c1ccc(NC(=O)CSc2cn[nH]n2)cc1`, with 4.87% (inactive). Then `Cc1ccc(NC(=O)CSc2cn[nH]n2)cc1`, with -2.03% (inactive); and `Cc1nnc(NC(=O)CSc2nnc(Cc3cccn3C)n2C)s1`, with -5.68% (inactive); and `Cc1ccc(S(=O)(=O)N(C)C)cc1NC(=O)c1cccnc1Oc1ccccc1`, with -2.85% (inactive). The figure for `O=C(Nc1ccc2c(c1)OCO2)c1cnn2c1NC(c1ccco1)CC2C(F)(F)F` (stereo not drawn) is -5.12% (inactive); for `COc1ccc(-c2[nH]ncc2CN(C)Cc2ccccn2)c(OC)c1` it is 4.69% (inactive).

Take `O=C(NCc1ccccn1)c1cc2c(ccc3ccccc32)oc1=O`: the inhibition was -2.34% (inactive). The figure for `CCOC(=O)N1CCC(N2Cc3cccc(C(=O)Nc4cc(F)ccc4F)c3C2=O)CC1` is -1.17% (inactive). Then `CCOC(=O)c1ccccc1NC(=O)c1cccc2c1C(=O)N(C1CCN(C(=O)OCC)CC1)C2`, with -3.66% (inactive); and `Cc1ccc(C2C3=C(CCCC3=O)N=C3c4ccccc4C(=O)C32)cc1` (stereo not drawn), with 4.41% (inactive). Then `O=C1CCCC2=C1C(c1ccccc1)C1C(=O)c3ccccc3C1=N2` (stereo not drawn), with 0.55% (inactive). For the molecule `CCO[C@@H]1OC(C(=O)NCc2ccccc2)=C[C@H](C)[C@H]1CCCO`, the inhibition was 0.33% (inactive). Then `CCOC(=O)CSC1=C(C#N)C(C)C2=C(CCCC2=O)N1` (stereo not drawn), with 10.6% (inactive); and `CCOC(=O)CSC1=C(C#N)C(c2ccccc2C)C2=C(CCCC2=O)N1` (stereo not drawn), with -2.12% (inactive). The figure for `Clc1cccc(CN2CCSCC2)c1Cl` is 5.96% (inactive); for `O=C(OCc1ccc(O)cc1)c1c(-c2ccsc2)oc2ccc(N3CCOCC3)cc12` it is -0.88% (inactive). The figure for `COc1ccc(/C=C/c2c(-c3cccc(C)c3)oc3ccc(N4CCOCC4)cc23)cc1` is -2.46% (inactive). `COc1ccc(-c2noc(-c3ccco3)n2)cc1OC`: the inhibition is -0.61% (inactive).

Consider `CCOC(=O)c1cc(-c2ccncc2)nc2c1c(C)nn2-c1ccccn1`, for which the inhibition was 0.76% (inactive).

For the molecule `COc1ccc(-c2cc(C(=O)O)c3c(C)nn(-c4ccccn4)c3n2)cc1`, the inhibition was 10.2% (inactive). The figure for `O=C(NC1CCCC1)C(c1ccncc1)N(C(=O)c1csnn1)C1CCCC1` (stereo not drawn) is 3.35% (inactive); for `Nc1nc(-c2ccc(Cl)cc2)c(S(=O)(=O)c2ccccc2)s1` it is -1.98% (inactive); for `Cc1nnsc1S(=O)(=O)c1ccccc1` it is -0.59% (inactive). Consider `COc1ccc(N(CC(=O)NC2CCCC2)S(=O)(=O)c2c(C)[nH]c(=O)[nH]c2=O)cc1`, for which the inhibition was -3.45% (inactive).

For `Cc1ccc(OCCNC(=O)CNC(=O)c2ccc(C)cc2)cc1`, the inhibition is 5.29% (inactive). The figure for `Cc1cc(CN(C)C(=O)c2cc(COc3ccc(C)c(C)c3)on2)on1` is 7.13% (inactive); for `Cc1ccc(OCc2cc(C(=O)N(C)Cc3nccn3C)no2)cc1C` it is 8.06% (inactive).
